Results as given in paper PMC13494018.
Unmarked numbers belong to inactive results. No rule for the calls is given here.

B1: d8r1_design_ppi_1486_dldesign_0_cycle1_af2pred (protein)
chain: MKELEEAKKEAEKAREELLKAAKEAAKVDPTVATGANNAAEGAKVLIESGSLGAARAGKAIAEAALKKAQAVLDAAQKA
B2: d8r1_design_ppi_139_dldesign_0_cycle0_af2pred (protein)
chain: EELLEKLKEKAEKVKKLAEEGAEAEELEKARKELGAALSALTRAIAEASPELAAKGREAAAEAAKAAIKAGEKAEELKKA
B3: d8r1_design_ppi_257_dldesign_0_cycle1_af2pred (protein)
chain: DEKDTATAEALGAISRAIAAAKALAATGDPEEAARLAEAARAAIAEALELAKKTTPSSQAAIEVAAARARAALDAALAKQAARAAA
B4: d8r1_design_ppi_87_dldesign_0_cycle0_af2pred (protein)
chain: MEEEFDERMRKAAEYLAKMDAALAAIKAAGDRAEAEKLLAELRKAGEEMAKELGEAGKAIKEALEAQAQAALAA
B5: d8r1_design_ppi_290_dldesign_0_cycle1_af2pred (protein)
chain: SKAEAEKLKAQIEAAKAAGVAGDAATAAAAIAAITALADQAAALDPEYAAEVVNAANKAMLAVGDAREAKAAA
B6: d8r1_design_ppi_487_dldesign_0_cycle0_af2pred (protein)
chain: AAAEAAKAALAAEGERLLEEAERNLKIAKEGNGEEAAKASRNTLLNLAELTKLADEAAAADPAAGKVGAELLARLREILREIEAVNLA
B7: d8r1_design_ppi_568_dldesign_0_cycle0_af2pred (protein)
chain: AGEALNLAARGLIAAGEAGDAEAAAQAAALLAKATAALAAGDEAAAKAYAAEAAAVADPEKAPEAEAVKAAAAA
B8: d8r1_design_ppi_1356_dldesign_0_cycle0_af2pred (protein)
chain: SAELIAQTARAGAVMLAAGIAGTPEAAANAAAGTSLLLKAKAESTGSEELKALAERAAAAAATLKADPAAGRAALAALRDELEKLAK
B9: d8r1_design_ppi_43_dldesign_0_cycle0_af2pred (protein)
chain: MEALERASRVLAEAARLAMKNPAYAPAFAEVAAAYRETIAAYKESPEAAKEAAERLEKLAAERIAAAKAAL
B10: d8r1_design_ppi_645_dldesign_0_cycle0_af2pred (protein)
chain: KLEEAKEKLEKGKELLKKAKEDPENAIEYAKEALKEFSEASRLAAEAAKDEEYKEEAEELLKEANKLASEATQLLAKKASEEEK
B11: d8r1_design_ppi_78_dldesign_0_cycle1_af2pred (protein)
chain: SMKKEEAKKVAEEARKAAKEAEELAKKIGDAKLAQQAKNIAAGADKAAEFGSLNMVKAFLREAKKLKEEAKKKLA
B12: d8r1_design_ppi_1080_dldesign_0_cycle0_af2pred (protein)
chain: SMESVLKSAESLAEAARRLAAERAAEPELVLRAAENALAGGTKLGEARGPEVAKKVRERMEATLAEIRARLA
B13: d8r1_design_ppi_321_dldesign_0_cycle1_af2pred (protein)
chain: GSNFEKAYYAGEAYSYAYAAVKEAKALVKALGDAAKPLLDEAEALLKKIEEVLKNGNLEEAKKMLEEAKALLEKVKAA
B14: d8r1_design_ppi_59_dldesign_0_cycle1_af2pred (protein)
chain: MSELSEKLIEAAIAAHRAAAELAALGAPAEAAAHRAKAAKLFGEARKLIQEGDEEKAKKALEEAEALAAAAAAAAKKARAAAAAA
B15: d8r1_design_ppi_1408_dldesign_0_cycle1_af2pred (protein)
chain: EESVKASILAAIERGARLLAAENPAAGVAALTVARVLTTTGGLGSAIAGAAAFAAIAAAATGARGAAIGGSVVSFTVKLVEMYK
B16: d8r1_design_ppi_219_dldesign_0_cycle1_af2pred (protein)
chain: DARLERVAKVTAEAYAKVAAVAAGEKLPLARRAAALLAAGGFSPEAAAEYFAEAKAIAAEIGPEAAAIIEEAGKAV
B17: d8r1_design_ppi_1191_dldesign_0_cycle1_af2pred (protein)
chain: AKAELKKKAEEYEKLYNAAKAALDVALADPSFSKSAKKAIAQAQVDAAKKALEAAKAYDPSQAPYWQAKLDAAQAALDAI
B18: d8r1_design_ppi_419_dldesign_0_cycle0_af2pred (protein)
chain: SELEEEARKAEEEFRAALAELEAAAAELEKLDPAAGATARRAAEGARGLLELAKKFSVKSQLNVAKSMLRGAERQLAAARARVAALK
B19: d8r1_design_ppi_991_dldesign_0_cycle1_af2pred (protein)
chain: AEAARTAAIAKSIAGLAKLAEKAKDDKSVVRAAATAAAAAAAKDAALGKAAAERLKAAAEATPEEAIATLKAVAAEIAAAAAA
B20: d8r1_design_ppi_705_dldesign_0_cycle1_af2pred (protein)
chain: MSKLTQAMLHYGRALAAAVALADDPEAAGKAVSAEMAEAAKVAAAGSPEVQKQALEAGEIIVEQIKKVNPEVGAKAAEAVKTTLAKL
B21: d8r1_design_ppi_750_dldesign_0_cycle1_af2pred (protein)
chain: SRLEEARAIAERAAAEAAAAGNVAEAVAIAQRGAAEVVRTLSPEPVEAKAEVLAHHAELAQAVIDALTAAE
B22: d8r1_design_ppi_679_dldesign_0_cycle1_af2pred (protein)
chain: ATAEARRAVVEEAIARITAALADRPQWAAKAAAVLERGARLGREAEAARAVAAMLEVLGYTEAAAVAAEAAERIAAL
B23: d8r1_design_ppi_536_dldesign_0_cycle0_af2pred (protein)
chain: SKDEEIAKLLLKTAEAARKDAKKALELAKELKKLGNKNQGGAIVTLLQAAVENKGAAGKSALAGAVKLAEAKAEDLLAK
B24: d8r1_design_ppi_502_dldesign_0_cycle0_af2pred (protein)
chain: SFEEEKKKADEYMTKAAELAPPELKPAVQNMRDGILKAFEVSPKSALNLAKSALRWVKKHGSEEAAKEMEKALEHLEKAAE
B25: d8r1_design_ppi_820_dldesign_0_cycle1_af2pred (protein)
chain: AAEAQALLQTFEANVEGAKMMGEASSLPALVRYHAITKTSATLAARAKELGLEEAAAQIEARGKELAAEAKAGLEKELAA
B26: d8r1_design_ppi_786_dldesign_0_cycle1_af2pred (protein)
chain: SEEKEKLKKLAEKARAGAEAAKADPSKAAEYGKEAYELAKEALPESIAELFKKAVEKNPVSGLAFLAAYAKYKAES
B27: d8r1_design_ppi_1323_dldesign_0_cycle1_af2pred (protein)
chain: MKASIKHLIEQAKKYAKEAKETGSDALARAAASAAAAAAVLAKEAGDKELAKEAEKVAKEIAEVAPPSIAKYAKEAAKLAAE
B28: d8r1_design_ppi_493_dldesign_0_cycle1_af2pred (protein)
chain: SDARIAGAVAIMRLGAADADAATGAALREVGAAFAVSPEAGVAKAAELAAALAAARTPAAAAAGAARLAAATALGVAIAAAGA
B29: d8r1_design_ppi_456_dldesign_0_cycle1_af2pred (protein)
chain: SAQAAAAEKLRALADAIAAASPAYQPAANALRAAAVVAEKSGNGASALALLDAAIAAAAKVPGGAEWAAAIRAAAAEVRAAFA
B30: d8r1_design_ppi_286_dldesign_0_cycle0_af2pred (protein)
chain: SNEENAENLRLAGRAIEGVAESASAKQTADHLNNVATAAAKIDAETGKKLKAIGEEVLKTGDAKEGGEKAKKVLEEAAEKFK
B31: d8r1_design_ppi_442_dldesign_0_cycle1_af2pred (protein)
chain: DAAAVAAIAAAAAEAAGLYVRGRAASSKDPAEAKKYYAEADALVAAMLAAGAATSPAVAAAAAAAAATVAATRAALDAIKA
B32: d8r1_design_ppi_305_dldesign_0_cycle1_af2pred (protein)
chain: AEEALKLLAEAAAAASPEVAALANQALALLKQAENPEAMKQAIALLNAAYLAADPAIQPLIRRALQLAMQVLAKADR
B33: d8r1_design_ppi_790_dldesign_0_cycle1_af2pred (protein)
chain: KAEEAKALAEKAIAAAPDVDAAAEEIAAAVKLGTGEALVAAARAAAAAIRALGDPAAQARLLELAREHGSRTYAAVAAGLAIARAEAA
B34: d8r1_design_ppi_1423_dldesign_0_cycle0_af2pred (protein)
chain: STAEKIAKYNKFAEEAKAAAKRVAEEGEEAAKEAIETLKKLAKESDAETAETLNKLAEIAEEGGGSAALAAMQAAAVHFANKAAKLAA
B35: d8r1_design_ppi_1247_dldesign_0_cycle0_af2pred (protein)
chain: SSDKENSKLIREAMKVIGETLAAARAAVAAGDLEAARAAVAEGVARLEEMAEKSKDEATRETLLRMAEALRAQGAKILA
B36: d8r1_design_ppi_1135_dldesign_0_cycle1_af2pred (protein)
chain: DPREQFAAAVKEAAAALPDIADQVLALGEQALAAEGQAAADAMKAFVTLVTAAAAKASPEAAKAAGIAAANAMKAVSKIEE
B37: d8r1_design_ppi_198_dldesign_0_cycle1_af2pred (protein)
chain: AAAALQAAAAAAAARLEKLAEEAAADPRLAPAAAAARAAAAQARANPAIAAQLAANTEAFVATYRAAVEEK
B38: d8r1_design_ppi_282_dldesign_0_cycle1_af2pred (protein)
chain: STDEELAAKAAALANLNKALAIATKFDPSVLADFKKIASLILDPNKKEEAVKLLNEKAKEAEAKDPAAGAALKAAAEEAKKI

The binders below were run against PDL1, Q9NZQ7.
Chain of PDL1, Q9NZQ7 (Q9NZQ7 whole entry): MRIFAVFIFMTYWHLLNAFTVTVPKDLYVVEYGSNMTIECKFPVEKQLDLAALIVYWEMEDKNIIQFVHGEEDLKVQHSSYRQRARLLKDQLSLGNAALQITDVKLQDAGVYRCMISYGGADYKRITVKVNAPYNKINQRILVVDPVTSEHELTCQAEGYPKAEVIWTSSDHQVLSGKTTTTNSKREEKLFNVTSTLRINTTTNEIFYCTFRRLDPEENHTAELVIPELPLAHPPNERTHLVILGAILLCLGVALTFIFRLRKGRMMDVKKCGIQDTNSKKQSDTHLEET
For B1, the “binding in a display sort” value was “not found”.
In the case of B2, the “binding in a display sort” value is reported as “not found”.
For B3, the “binding in a display sort” value was “not found”.
With B4 the “binding in a display sort” value was “not found”.
For B5, the “binding in a display sort” value was “not found”.
For B6, the “binding in a display sort” value was “not found”.
B7 was tested, and the “binding in a display sort” value was “not found”.
With B8 the “binding in a display sort” value was “not found”.
With B9 the “binding in a display sort” value was “not found”.
With B10 the “binding in a display sort” value was “not found”.
In the case of B11, the “binding in a display sort” value is reported as “not found”.
With B12 the “binding in a display sort” value was “not found”.
With B13 the “binding in a display sort” value was “binds (active)”.
B14 was tested, and the “binding in a display sort” value was “not found”.
In the case of B15, the “binding in a display sort” value is reported as “not found”.
B16 was tested, and the “binding in a display sort” value was “not found”.
B17 was tested, and the “binding in a display sort” value was “not found”.
B18 was tested, and the “binding in a display sort” value was “not found”.
For B19, the “binding in a display sort” value was “not found”.
With B20 the “binding in a display sort” value was “not found”.
In the case of B21, the “binding in a display sort” value is reported as “not found”.
For B22, the “binding in a display sort” value was “not found”.
With B23 the “binding in a display sort” value was “not found”.
B24 was tested, and the “binding in a display sort” value was “not found”.
In the case of B25, the “binding in a display sort” value is reported as “not found”.
In the case of B26, the “binding in a display sort” value is reported as “not found”.
B27 was tested, and the “binding in a display sort” value was “not found”.
In the case of B28, the “binding in a display sort” value is reported as “not found”.
For B29, the “binding in a display sort” value was “not found”.
For B30, the “binding in a display sort” value was “not found”.
B31 was tested, and the “binding in a display sort” value was “not found”.
With B32 the “binding in a display sort” value was “not found”.
B33 was tested, and the “binding in a display sort” value was “not found”.
B34 was tested, and the “binding in a display sort” value was “not found”.
In the case of B35, the “binding in a display sort” value is reported as “not found”.
In the case of B36, the “binding in a display sort” value is reported as “not found”.
B37 was tested, and the “binding in a display sort” value was “not found”.
B38 was tested, and the “binding in a display sort” value was “not found”.
